Assay results taken from PubChem BioAssay AID1159580 (chemical genetic matrix, 2015).
Screen size: about 5,500 compounds; about 2,000 (36%) were called active. Roughly 18% stayed inconclusive and do not appear here. No stated cut-off is given here; in the data, active means normalized growth mostly below about 0.91 (no sharp cut-off); inconclusive means no clear call, values can overlap the other calls; inactive means mostly above about 0.92. This is one part of the list.

Test: chemical genetic growth profiling, strain panel (AID 1159580);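 further: tested at 20 µM; growth read once vehicle control cultures reached saturation at 30 °C; 1 = growth at the plate median or of vehicle wells; lower values mean less growth of the strain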
Conditions: S. cerevisiae deletion strains, growth OD
[1] = locus YHR030C, strain SLT2, hits give low values
[2] = locus YHR079C, strain IRE1, hits give low values
[3] = locus YJL095W, strain BCK1, hits give low values
[4] = locus YJR066W, strain TOR1, hits give low values
[5] = locus YLR113W, strain HOG1, hits give low values
[6] = locus YNL183C, strain NPR1, hits give low values
[7] = locus YOR231W, strain MKK1, hits give low values
[8] = locus YPL256C, strain CLN2, hits give low values

Measured: normalized growth

N#CCCCCOc1ccc2c(=O)cc(-c3ccccc3)oc2c1
active: [8] 1.15 [resistant]
inactive: locus YAR019C, strain CDC15, hits give low values 0.99 | locus YBL105C, strain PKC1, hits give low values 0.978 | locus YBR135W, strain CKS1, hits give low values 0.977 | locus YBR136W, strain MEC1, hits give low values 0.977 | locus YBR160W, strain CDC28, hits give low values 0.977 | locus YDL017W, strain CDC7, hits give low values 0.988 | locus YDL028C, strain MPS1, hits give low values 0.981 | locus YDL101C, strain DUN1, hits give low values 0.972 | locus YDL108W, strain KIN28, hits give low values 0.977 | locus YDL132W, strain cdc53, hits give low values 0.971 | locus YDL214C, strain PRR2, hits give low values 0.946 | locus YDR052C, strain DBF4, hits give low values 0.989 | locus YDR054C, strain cdc34, hits give low values 0.988 | locus YDR226W, strain ADK1, hits give low values 0.977 | locus YDR477W, strain SNF1, hits give low values 0.959 | locus YER123W, strain YCK3, hits give low values 0.954 | locus YER133W, strain GLC7, hits give low values 0.972 | locus YFL009W, strain cdc4, hits give low values 0.979 | locus YFL029C, strain CAK1, hits give low values 0.989 | locus YFR003C, strain YPI1, hits give low values 0.981 | locus YFR019W, strain FAB1, hits give low values 0.961 | locus YFR028C, strain CDC14, hits give low values 0.974 | locus YGR040W, strain KSS1, hits give low values 0.94 | locus YGR052W, strain FMP48, hits give low values 0.972 | locus YGR092W, strain DBF2, hits give low values 0.938 | [1] 1.08 | [2] 1.08 | locus YHR082C, strain KSP1, hits give low values 1.07 | locus YHR205W, strain SCH9, hits give low values 0.976 | locus YIL147C, strain SLN1, hits give low values 0.974 | [3] 0.933 | locus YJL128C, strain PBS2, hits give low values 0.938 | locus YJL157C, strain FAR1, hits give low values 0.971 | locus YJR016C, strain ILV3, hits give low values 0.967 | locus YJR066W, strain TOR1 (second series), hits give low values 0.914 | [4] 1.04 | locus YKL048C, strain ELM1, hits give low values 0.966 | locus YKL067W, strain YNK1, hits give low values 0.956 | locus YKL101W, strain HSL1, hits give low values 0.936 | locus YKL193C, strain SDS22, hits give low values 0.969 | locus YKL203C, strain TOR2, hits give low values 1.01 | [5] 0.955 | locus YLR133W, strain CKI1, hits give low values 0.965 | locus YLR403W, strain SFP1, hits give low values 0.921 | locus YML070W, strain DAK1, hits give low values 0.956 | locus YMR001C, strain CDC5, hits give low values 0.978 | locus YMR205C, strain PFK2 (second series), hits give low values 0.967 | locus YMR277W, strain FCP1, hits give low values 0.976 | locus YNL006W, strain LST8, hits give low values 0.987 | locus YNL020C, strain ARK1, hits give low values 0.956 | locus YNL161W, strain CBK1, hits give low values 0.98 | [6] 1.02 | locus YNL207W, strain RIO2, hits give low values 0.965 | locus YNL222W, strain SSU72, hits give low values 0.982 | locus YNL307C, strain MCK1 (second series), hits give low values 0.927 | locus YOL078W, strain AVO1, hits give low values 0.972 | locus YOL136C, strain PFK27, hits give low values 0.919 | locus YOR061W, strain CKA2, hits give low values 0.961 | locus YOR119C, strain RIO1, hits give low values 1.01 | [7] 0.964 | locus YOR329C, strain SCD5, hits give low values 0.984 | locus YPL031C, strain PHO85, hits give low values 0.968 | locus YPL153C, strain RAD53, hits give low values 0.953 | locus YPL204W, strain HRR25, hits give low values 0.943 | locus YPL209C, strain IPL1, hits give low values 0.982 | locus YPR025C, strain CCL1, hits give low values 0.982 | locus YPR106W, strain ISR1, hits give low values 0.983 | locus YPR111W, strain DBF20, hits give low values 0.961 | strain NNK1, hits give low values 0.975 | strain TSCII, hits give low values 0.976

COc1ccc(-c2cc(=O)c3c(OC)c(OC)c(OC)c(OC)c3o2)cc1
active: locus YAL026C, strain drs2, hits give low values 0.846 | locus YBL061C, strain skt5, hits give low values 0.792 | locus YBR023C, strain chs3, hits give low values 0.848 | locus YBR231C, strain swc5, hits give low values 0.795 | locus YCL011C, strain gbp2, hits give low values 0.907 | locus YCL016C, strain dcc1, hits give low values 0.911 | locus YCL061C, strain MRC1, hits give low values 0.918 | locus YDR137W, strain rgp1, hits give low values 0.705 | locus YDR335W, strain msn5, hits give low values 0.915 | locus YDR392W, strain spt3, hits give low values 0.248 | locus YEL061C, strain CIN8 (second series), hits give low values 0.874 | locus YER015W, strain faa2, hits give low values 0.912 | locus YER016W, strain bim1, hits give low values 0.898 | locus YER155C, strain BEM2 (second series), hits give low values 0.51 | locus YGL227W, strain vid30, hits give low values 0.87 | locus YGL240W, strain doc1, hits give low values 0.84 | locus YGL253W, strain hxk2, hits give low values 0.792 | locus YHR142W, strain chs7, hits give low values 0.54 | locus YJL095W, strain BCK1 (second series), hits give low values 0.899 | locus YJL129C, strain trk1, hits give low values 0.774 | locus YJL166W, strain qcr8, hits give low values 0.801 | locus YJL187C, strain SWE1, hits give low values 0.922 | locus YKL160W, strain elf1, hits give low values 0.887 | locus YLR027C, strain aat2, hits give low values 0.892 | locus YLR221C, strain rsa3, hits give low values 0.889 | locus YLR262C, strain YPT6 (second series), hits give low values 0.692 | locus YLR320W, strain mms22, hits give low values 0.635 | locus YLR342W, strain FKS1, hits give low values 0.904 | locus YLR370C, strain arc18, hits give low values 0.862 | locus YMR058W, strain fet3, hits give low values 0.845 | locus YMR205C, strain PFK2, hits give low values 0.78 | locus YNL071W, strain lat1, hits give low values 0.473 | locus YOR083W, strain WHI5, hits give low values 0.879 | locus YOR106W, strain vam3, hits give low values 0.837 | locus YOR270C, strain vph1, hits give low values 0.644 | locus YPL051W, strain arl3, hits give low values 0.882 | locus YPL078C, strain atp4, hits give low values 0.791
inactive: locus YAL021C, strain ccr4, hits give low values 0.996 | locus YAL030W, strain snc1, hits give low values 0.959 | locus YBR009C, strain hhf1, hits give low values 0.91 | locus YBR171W, strain sec66, hits give low values 0.961 | locus YBR279W, strain paf1, hits give low values 0.942 | locus YCL069W, strain vba3, hits give low values 0.934 | locus YCR088W, strain abp1, hits give low values 0.937 | locus YDL005C, strain med2, hits give low values 0.985 | locus YDL040C, strain nat1, hits give low values 0.975 | locus YDR001C, strain nth1, hits give low values 0.959 | locus YDR069C, strain doa4, hits give low values 0.981 | locus YDR159W, strain sac3, hits give low values 0.931 | locus YDR195W, strain ref2 1.05 | locus YDR297W, strain sur2, hits give low values 0.954 | locus YDR334W, strain swr1, hits give low values 0.938 | locus YEL003W, strain gim4, hits give low values 0.964 | locus YEL037C, strain rad23, hits give low values 0.99 | locus YER111C, strain swi4, hits give low values 0.978 | locus YFR010W, strain ubp6, hits give low values 0.967 | locus YGL167C, strain pmr1, hits give low values 0.972 | locus YGL173C, strain kem1, hits give low values 0.913 | locus YHR013C, strain ard1, hits give low values 0.887 | locus YHR027C, strain rpn1, hits give low values 0.974 | [1] 1.02 | [2] 1.02 | locus YJL092W, strain hpr5, hits give low values 0.946 | [3] 0.984 | locus YJL115W, strain asf1, hits give low values 0.977 | locus YJL154C, strain vps35, hits give low values 0.996 | locus YJL164C, strain tpk1, hits give low values 0.933 | [4] 0.964 | locus YKR026C, strain gcn3, hits give low values 0.974 | locus YKR091W, strain srl3, hits give low values 0.986 | locus YLL001W, strain dnm1, hits give low values 0.922 | locus YLL026W, hits give low values 0.968 | locus YLL041C, strain sdh2, hits give low values 0.973 | [5] 0.96 | locus YLR258W, strain gsy2, hits give low values 0.944 | locus YLR357W, strain rsc2, hits give low values 0.924 | locus YLR384C, strain iki3, hits give low values 0.978 | locus YML120C, strain ndi1, hits give low values 0.948 | locus YMR125W, strain sto1, hits give low values 0.899 | locus YMR129W, hits give low values 0.978 | locus YMR231W, strain pep5, hits give low values 1.01 | [6] 0.937 | locus YNL209W, strain ssb2, hits give low values 0.994 | locus YNL248C, strain rpa49, hits give low values 0.997 | locus YNL322C, strain KRE1 (second series), hits give low values 0.943 | locus YNR049C, strain mso1, hits give low values 0.985 | locus YOR001W, strain rrp6, hits give low values 0.962 | locus YOR070C, strain gyp1, hits give low values 0.961 | locus YOR080W, strain dia2, hits give low values 0.992 | [7] 1.02 | locus YOR265W, strain rbl2, hits give low values 0.94 | locus YOR290C, strain snf2, hits give low values 0.886 | locus YPL106C, strain sse1, hits give low values 0.927 | locus YPL240C, strain hsp82, hits give low values 0.966 | [8] 1.04
